Data reported in PubChem BioAssay (Tox21).
Where “and” joins values, the source holds several entries; their conditions need not be identical. Equal entries are not always repeated. Records with an inconclusive call do not appear. Calls of active or inactive are those of the source. Unless noted, the call rests on the fitted dose curve; in most records, active means well fitted curve in the direction sought with a large enough effect in the repeat runs; inconclusive means weak or mixed curves; inactive means no such curve, though single readings can be large; an effect the other way counts as inactive or inconclusive.

Assays:
[1] = qHTS assay for small molecules that induce genotoxicity in human embryonic kidney cells expressing luciferase-tagged ATAD5 (AID 651632); conditions: HEK293T ATAD5-luciferase induction, 16 h; series mostly up to 83.3 µM; further: nearly all actives have a fitted effect of over 15% in size; further: potency means the concentration at half of the fitted maximal effect
In short: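 Concentration-response screen for ATAD5 upregulation in HEK293T luciferase reporter cells; 16 hr treatment at 37C, then luminescence after 30 min with Amplite at room temperature.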

[2] = qHTS assay for small molecule agonists of the p53 signaling pathway - cell viability (AID 651633; calls by dose curve; further: nearly all actives have a fitted effect of over 30% in size; further: potency means the concentration at half of the fitted maximal effect); conditions: p53RE-bla HCT-116 viability, ATP luminescence, 16 h; series mostly up to 83.3 µM
In short: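 p53RE-bla cells, seeded at 4,000 per well and rested 5 h at 37 C/5% CO2, received compounds in DMSO for 16 h at 37 C. CellTiter-Glo was then added, and luminescence was read after 30 min at room temperature to gauge cytotoxicity.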

[3] = qHTS assay for small molecules that induce genotoxicity in human embryonic kidney cells expressing luciferase-tagged ATAD5 - cell viability (AID 651634; calls by dose curve; further: nearly all actives have a fitted effect of over 25% in size; further: potency means the concentration at half of the fitted maximal effect); conditions: HEK293T ATAD5-luc cells viability, CellTiter-Fluor, 15.5 h; series mostly up to 83.3 µM
In short: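 15.5 hr compound or vehicle exposure of HEK293T cells expressing luciferase-tagged ATAD5 at 37C; live-cell protease activity is read by fluorescence after 30 min of CellTiter-Fluor.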

[4] = qHTS assay for small molecule disruptors of the mitochondrial membrane potential - cell viability (AID 720634; calls by dose curve;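 further: human HepG2 liver cancer cells; nearly all actives have a fitted effect of over 20% in size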); conditions: HepG2 viability, ATP luminescence (CellTiter-Glo), 1 h; series mostly up to 83.2 µM
In short: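 In this qHTS format, HepG2 cells plated overnight were pinned with compound, incubated 1 hr, and assayed for ATP luminescence with CellTiter-Glo after m-MPI dye addition.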

[5] = qHTS assay for small molecule disruptors of the mitochondrial membrane potential (AID 720635); conditions: HepG2 mitochondrial membrane potential, Mito-MPS dye ratio; series mostly up to 83.2 µM; further: potency means the concentration at half of the fitted maximal effect
In short: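 HepG2 cells (2,000/well) attached overnight at 37C, then took compound for 1 hr at 37C, 5% CO2. Mito-MPS dye was added for 30 min; fluorescence was read at 490/535 nm (monomers) and 540/590 nm (aggregates).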

[6] = qHTS assay to test for compound auto fluorescence at 590 nm (red) in HepG2 cells (AID 720674); conditions: HepG2 autofluorescence, red 540/590 nm, 1 h; series mostly up to 91.3 µM
In short: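 Compound auto-fluorescence is scored relative to Rose Bengal sodium, measured at 540/590 nm in live HepG2 cultures after 1 hr compound contact (37 C, 5% CO2).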

[7] = qHTS assay to test for compound auto fluorescence at 535 nm (green) in HepG2 cells (AID 720675); conditions: green autofluorescence 485/535 nm, 1 h; series mostly up to 91.3 µM
[8] = qHTS assay to test for compound auto fluorescence at 460 nm (blue) in HEK293 cells (AID 720678); conditions: blue autofluorescence 405/460 nm; series mostly up to 91.3 µM
In short: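 Blue read-out at excitation 405 nm and emission 460 nm follows overnight compound exposure of HEK293 cells at 37C in 5% CO2. Activity is given as auto fluorescence equivalency to triamterene.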

[9] = qHTS assay to test for compound auto fluorescence at 590 nm (red) in HEK293 cells (AID 720679); conditions: red autofluorescence 540/590 nm; series mostly up to 91.3 µM
In short: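 Red channel, Ex/Em 540/590nm; signal expressed as equivalency to Rose Bengal sodium. HEK293, 2,000 cells/well, 10% dialyzed FBS; 23 nL compound pinned after 4-5 hr attachment; overnight 37C/5% CO2 before reading.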

[10] = qHTS assay for small molecule agonists of the p53 signaling pathway (AID 651631; calls by dose curve; further: nearly all actives have a fitted effect of over 15% in size; further: potency means the concentration at half of the fitted maximal effect); conditions: HCT-116 p53RE-bla reporter, beta-lactamase FRET ratio, 16 h; series mostly up to 73.3 µM
In short: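 Fluorescence intensity from cleaved LiveBLAzer B/G substrate (2 h, room temperature) served as the signal. Beforehand, HCT-116 reporter cells bearing p53 response elements were treated 16 h at 37 °C with DMSO-dissolved compounds.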
On the % scale 0 is the no-effect control and ±100 the full control effect.

NC(=O)Nc1ccc(Cl)cc1
inactive: Potency [1] | Potency [2] | Potency [3] | Potency [4] | Potency [5] | outcome [6] | outcome [7] | Potency [8] | outcome [9]

OCC1CC=CCC1 (configuration not stated)
inactive: Potency [1] | Potency [2] | Potency [3] | Potency [4] | Potency [5] | outcome [6] | Potency [8] | outcome [9]

CC(=O)OCC(=O)[C@H]1CC[C@H]2[C@@H]3CCC4=CC(=O)CC[C@]4(C)[C@H]3CC[C@]12C
inactive: Potency [1] | Potency [2] | Potency [3] | Potency [4] | Potency [5] | outcome [6] | outcome [7] | Potency [8] | outcome [9]

CC[C@@H]([C@H](C)O)n1ncn(-c2ccc(N3CCN(c4ccc(OC[C@@H]5CO[C@@](Cn6cncn6)(c6ccc(F)cc6F)C5)cc4)CC3)cc2)c1=O
inactive: Potency [10] | Potency [4] | outcome [6] | Potency [8] | outcome [9]
active: Potency [2] 29.8 µM

CO/N=C1\CN(c2nc3c(cc2F)c(=O)c(C(=O)O)cn3C2CC2)CC1CN (configuration not stated)
inactive: Potency [1] | Potency [2] | Potency [3] | Potency [4] | Potency [5] | outcome [6] | outcome [7] | Potency [8]

CO[C@@]12[C@H](COC(N)=O)C3=C(C(=O)C(C)=C(N)C3=O)N1C[C@@H]1N[C@@H]12
active: Potency [10] 1.88 µM | Potency [2] 23.7 µM
inactive: Potency [4] | Potency [5] | outcome [6] | outcome [7] | Potency [8] | outcome [9]

Nc1nc(Cl)nc2c1ncn2[C@@H]1O[C@H](CO)[C@@H](O)[C@@H]1F
inactive: Potency [3] | Potency [4] | outcome [6] | outcome [7] | Potency [8] | outcome [9]
active: Potency [10] 0.0841 µM

O=C(CS)OCCOC(=O)CS
active: Potency [1] 30.6 µM
inactive: Potency [2] | Potency [3] | Potency [4] | outcome [6] | outcome [7] | Potency [8]

O=C(C(=O)c1ccccc1)c1ccccc1
inactive: Potency [10] | Potency [2] | Potency [3] | Potency [4] | outcome [6] | outcome [7] | Potency [8] | outcome [9]

COCC(O)CO (configuration not stated)
inactive: Potency [10] | Potency [2] | Potency [3] | Potency [4] | outcome [6] | outcome [7] | Potency [8] | outcome [9]

CCN(Cc1cccc(S(=O)(=O)O)c1)c1ccc(C(=C2C=CC(=[N+](CC)Cc3cccc(S(=O)(=O)[O-])c3)C=C2)c2ccccc2)cc1
inactive: Potency [1] | Potency [2] | Potency [3] | Potency [4] | outcome [6] | outcome [7] | Potency [8]

CC(=O)CC(c1ccc([N+](=O)[O-])cc1)c1c(O)c2ccccc2oc1=O (configuration not stated)
inactive: Potency [10] | Potency [2] | Potency [3] | Potency [4] | fluorescence, relative to Rose Bengal [6] -0.182% [at 18.6 µM] | fluorescence, % of triamterene [8] -0.0105% [at 18.6 µM] | fluorescence, % of fluorescent control [9] 0.088% [at 18.6 µM]
active: Potency [5] 7.17 µM

COc1ccccc1N=Nc1c(S(=O)(=O)O)cc2cc(S(=O)(=O)O)cc(NC(C)=O)c2c1O
active: Potency [3] 28.8 µM
inactive: Potency [10] | Potency [2] | Potency [4] | outcome [6] | outcome [7] | Potency [8] | outcome [9]

CCOC(=O)c1ccccc1OC
inactive: Potency [1] | Potency [2] | Potency [3] | Potency [4] | Potency [5] | outcome [6] | outcome [7] | Potency [8] | outcome [9]

CC(C)=CC=O
inactive: Potency [1] | Potency [2] | Potency [3] | Potency [4] | Potency [5] | outcome [6] | outcome [7] | Potency [8] | outcome [9]

O=[N+]([O-])c1cccc(S(=O)(=O)NCCNS(=O)(=O)c2cccc([N+](=O)[O-])c2)c1
active: Potency [5] 11.9 µM
inactive: Potency [10] | Potency [3] | outcome [6] | outcome [7] | Potency [8] | outcome [9]

CC1CN(c2cc3c(cc2F)c(=O)c(C(=O)O)cn3-c2ccc(F)cc2F)CCN1 (configuration not stated)
inactive: Potency [1] | Potency [2] | Potency [3] | Potency [4] | Potency [5] | outcome [6] | outcome [7] | Potency [8] | outcome [9]

CCC(C)=O
inactive: Potency [10] | Potency [2] | Potency [3] | outcome [6] | outcome [7] | Potency [8] | outcome [9]

CCCCC(CC)CNCC(CC)CCCC (configuration not stated)
inactive: Potency [1] | Potency [2] | Potency [3] | Potency [4] | Potency [5] | outcome [6] | outcome [7] | Potency [8] | outcome [9]

C=CC(=O)NCOCC(C)C
inactive: Potency [1] | Potency [2] | Potency [3] | Potency [4] | Potency [5] | outcome [6] | outcome [7] | Potency [8] | outcome [9]

COC(=O)CC(=O)C(C)(C)C
inactive: Potency [1] | Potency [2] | Potency [3] | Potency [4] | Potency [5] | outcome [6] | outcome [7] | Potency [8]

CCCCCCCCCCCC(=O)[O][Sn]([CH2]CCC)([CH2]CCC)[O]C(=O)CCCCCCCCCCC
inactive: Potency [1] | Potency [2] | Potency [3] | Potency [4] | Potency [5] | outcome [6] | outcome [7] | Potency [8]

CCCCCCCCCCCCCCCCBr
inactive: Potency [10] | Potency [2] | Potency [3] | Potency [4] | fluorescence, relative to Rose Bengal [6] 0.0532% [at 18.6 µM] | fluorescence, % of fluorescein control [7] 0.118% [at 18.6 µM] | fluorescence, % of triamterene [8] -0.0281% [at 18.6 µM] | fluorescence, % of fluorescent control [9] -0.108% [at 18.6 µM]

C=CCCCCCCCCCCCCCCCC
inactive: activation [10] -3.57% [at 8.3 µM] | activity change, negative = cytotoxicity [2] 16.1% [at 8.08 µM] | activity, negative = cytotoxicity [3] 7.59% [at 8.08 µM] | activity change, negative = cytotoxicity [4] 11.3% [at 8.08 µM] | fluorescence, relative to Rose Bengal [6] 0.0868% [at 3.72 µM] | fluorescence, % of fluorescein control [7] -0.0078% [at 3.72 µM] | fluorescence, % of triamterene [8] 0.18% [at 3.72 µM] | fluorescence, % of fluorescent control [9] 0.277% [at 3.72 µM]

CCCCCCCC/C=C\CCCCCCCC(=O)OC(CO)CO
inactive: Potency [1] | Potency [2] | Potency [3] | Potency [4] | Potency [5] | outcome [6] | Potency [8] | outcome [9]

CC1CC(O)CC(C)(C)C1 (configuration not stated)
inactive: Potency [10] | Potency [3] | Potency [4] | Potency [5] | outcome [6] | outcome [7] | Potency [8] | outcome [9]

CCCCOC(=O)CCS
inactive: Potency [10] | Potency [2] | Potency [3] | Potency [4] | outcome [6] | outcome [7] | Potency [8] | outcome [9]

C=CCOC(=O)/C=C\C(=O)OCC=C
inactive: Potency [1] | Potency [2] | Potency [3] | Potency [4] | Potency [5] | outcome [6] | outcome [7] | Potency [8] | outcome [9]

[O]=[Bi]
inactive: activation [1] 1.52% [at 8.08 µM] | activity change, negative = cytotoxicity [2] 9.6% [at 8.08 µM] | activity, negative = cytotoxicity [3] 17.3% [at 8.08 µM] | activity change, negative = cytotoxicity [4] 7.5% [at 8.08 µM] | ratio activity, negative = MMP loss [5] 14.9% [at 8.08 µM] | fluorescence, relative to Rose Bengal [6] -0.152% [at 3.72 µM] | fluorescence, % of fluorescein control [7] 0.162% [at 3.72 µM] | fluorescence, % of triamterene [8] -0.117% [at 3.72 µM] | fluorescence, % of fluorescent control [9] 0.261% [at 3.72 µM]

O=C(CCCCCCC(=O)Nc1ccccc1)NO
inactive: Potency [3] | Potency [4] | Potency [5] | outcome [6] | outcome [7] | Potency [8] | outcome [9]
active: Potency [10] 750 nM and 668 nM

CCCCCCCCCCCCCCC[C@H](O)[C@@H](N)CO
inactive: Potency [1] | Potency [3] | Potency [4] | outcome [6] | outcome [7] | Potency [8]

COc1cc2c(cc1OC)-c1cc(=Nc3c(C)cc(C)cc3C)n(C)c(=O)n1CC2
inactive: Potency [1] | outcome [6] | outcome [7] | Potency [8] | outcome [9]
active: Potency [2] 29.8 µM | Potency [3] 29.8 µM

CCC1(C)CC(=O)NC1=O (configuration not stated)
inactive: Potency [1] | Potency [2] | Potency [3] | Potency [4] | outcome [6] | Potency [8] | outcome [9]
